This passage reports growth results from PubChem BioAssay (NCI).

Structures are written as SMILES. This is part of a sample that, as a whole, favours compounds with a hit. Of some 83,000 tested, about 20% had one in any assay.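 Assay: single dose, 48 h. Readout: percent growth (0 = no net growth; negative = cell death). Active: <10.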 A number with no mark means an inactive call. Calls of active or inactive are those of the source.

One assay deals with MDA-MB-231 breast. Description: NCI-60 one-dose screen, 48 h (100 = growth as untreated, 0 = no growth, -100 = all killed). The settings on record: 10 µM unless noted.
Take `O=C1CN(c2ccccc2)C(=O)C1C(=O)Nc1ccc(Cl)c(Cl)c1` (stereo unspecified): the growth was 27.2% [100 µM]. On the same count and under the same terms, the value for `CN(C)CCCC1(c2ccc(F)cc2)OCc2cc(-c3ccc(C(F)(F)F)nc3)ccc21` (stereo unspecified) was 72.6%; that for `Fc1ccc(Nc2nnc(-c3ccc(Cl)cc3)o2)cc1` was 85.9%. The same measure, in the same setting: the figure for `C=C(C)[C@@H]1CC[C@]2(/C=N/Nc3ccncc3)CC[C@]3(C)[C@H](CC[C@@H]4[C@@]5(C)CCCNC(C)(C)[C@@H]5CC[C@]43C)[C@@H]12` is 101%; for `O=C1c2ccccc2NC(c2cn(-c3ccccc3)nc2-c2cccs2)N1Cc1ccccc1` (stereo unspecified) it is 77.4%. Same read-out and setting: the figure for `Cc1cccc(C)c1NCc1nc(-c2ccccc2)n[nH]1` is 103%; for `NC(N)=N/N=C/c1ccc(-c2ccc(-c3ccc(Cl)cn3)s2)cc1` it is 76.8%; for `CCOC(=O)C1OC1(c1ccccc1)c1ccccc1` (stereo unspecified) it is 98.9%.

The next assay has as its system RXF 393 renal. The description is as above. Particulars: 10 µM unless noted.
`CC(=O)c1c(C)[nH]c(-c2nc3ccc(N4CCN(C)CC4)cc3[nH]2)c1-c1ccc(N(C)C)cc1`: the growth was 37.2%. As to `CC(=O)c1c(C)[nH]c(-c2nc3ccc(N4CCN(C)CC4)cc3[nH]2)c1-c1ccc(OCC2CCOCC2)cc1`, the growth is 31.1%. As to `CC/C=C\C[C@H]1CC=C2C(=O)C=C[C@@H]2CC=CCCCC(=O)O[C@@H](CCCCC)CC=C2C(=O)C=C[C@@H]2CC=CCCCC(=O)O[C@@H](CCCCC)CC=C2C(=O)C=C[C@@H]2CC=CCCCC(=O)O[C@@H](CCCCC)CC=C2C(=O)C=C[C@@H]2CC=CCCCC(=O)O1`, the growth is -4.76% [7.9 µM] (active). Take `O=C1c2cccc3cccc(c23)C(=O)N1CC#Cc1ccc2c3c(cccc13)C(=O)N(CCN1CCNCC1)C2=O`: the growth was 82.9%.

Turning to `COc1ccc(NC(=O)c2ccc3c(c2)nc(-c2cc4ccccc4[nH]c2=O)n3-c2cc(C(C)(C)C)[nH]n2)cc1`, the growth was 77.3%. On the same count and under the same terms, the value for `CC(=O)NC1=C(C#N)C(c2ccccc2Cl)c2c(ccc3ccccc23)O1` (stereo unspecified) was 77.2%; that for `CC(C)(C)c1[nH]nc2c1C(c1cc3ccccc3[nH]c1=O)Nc1cc(C(=O)OCc3ccccc3)ccc1N2` (stereo unspecified) was 59.7%; that for `CC1(C)C=CC[C@]2(C)[C@H]3CC[C@@H]4[C@H]5[C@H](C(=O)/C=C/c6cccnc6)CC[C@]5(CO)CC[C@@]4(C)[C@]3(C)CC[C@@H]12` was -86.7% (active). On the same count and under the same terms, the value for `CC1(C)[C@@H](O)CC[C@]2(C)[C@H]3CC[C@@H]4[C@H]5[C@H](C(=O)/C=C/c6ccc(C(F)(F)F)cc6)CC[C@]5(CO)CC[C@@]4(C)[C@]3(C)CC[C@@H]12` was 32.3%.

Consider `N=C(N)c1ccc(S(N)(=O)=O)cc1`, for which the growth was 66.7%.

Take `C=C(C)[C@@H]1CC[C@]2(C(=O)OC)CC[C@]3(C)[C@H](CC[C@@H]4[C@@](C)(CC/C(N)=N/O)[C@H](C(=C)C)CC[C@]43C)[C@@H]12`: the growth is 112%.

`COc1ccc(-c2nc3c(c(C)nn3-c3ccc(F)cc3)c(=O)[nH]2)cc1`: the growth was 82.8%.

`CC1(C)C(=O)/C(=C\c2ccco2)C[C@]2(C)[C@H]3CC[C@@H]4[C@@H](C(=O)/C=C/c5ccco5)CC[C@@]4(C)[C@]3(C)CC[C@@H]12`: the growth is 101%.

Regarding `CC1(C)CC[C@]2(C(=O)Nc3ccccn3)CC[C@]3(C)C(=CC[C@@H]4[C@@]5(C)C/C(=C/c6ccncc6)C(=O)C(C)(C)[C@@H]5CC[C@]43C)[C@@H]2C1`, the growth is -21.5% (active).

Turning to `Cc1csc(-c2ccc3c(c2)COC3(CCCN(C)C)c2ccc(F)cc2)c1` (stereo unspecified), the growth is 43.5%.

Turning to `Cc1nc([P+](c2ccccc2)(c2ccccc2)c2ccccc2)c(Sc2sc(-c3ccccc3)nc2[P+](c2ccccc2)(c2ccccc2)c2ccccc2)o1`, the growth is 26.7%. Same read-out and setting: the value for `O=C(O[C@@H]1Cc2c(O)cc(O)cc2O[C@@H]1c1cc(O)c(O)c(O)c1)c1cc(O)c2c(c1)OCO2` was 111%.

Consider `Fc1ccc2c(c1)c(-c1nc(-c3c[nH]c4ncccc34)cs1)cn2CCCN1CCCCC1`, for which the growth is 69.4%. Still for that read-out and setting: the value for `O=P(O)(c1ccccc1)c1ccccc1I` was 102%; that for `COc1ccc(/C=C(\C#N)c2cc3ccccc3n2S(C)(=O)=O)cc1` was 78.1%.

Take `CN1CCN(CCOc2ccc(-c3cnc4c(-c5cccc(F)c5)cnn4c3)cc2)CC1`: the growth was 66.3%.

`Cc1ccc2oc(=O)cc(-c3sc(N4CCCCC4)nc3-c3ccccc3)c2c1`: the growth is 101%. Same read-out and setting: the figure for `Cc1ccnc2c(OCc3ccccc3)cccc12` is 95.1%. In the case of `N#CC1=C(N)Oc2ccc3ccccc3c2C1c1ccccc1` (stereo unspecified), the growth is 23.3%. The same measure, in the same setting: the figure for `CN(C)CCCCC(C(=O)CBr)(c1ccccc1)c1ccccc1` is -51.5% (active). On the same count and under the same terms, the figure for `CC(=O)O[C@H]1CC[C@]2(C)[C@H]3CC=C4[C@@H]5[C@H](C)[C@@H](C)CC[C@]5(C(=O)NCCNCCNCCN)CC[C@@]4(C)[C@]3(C)CC[C@H]2C1(C)C` is 82.7%; for `Cc1ccc(S(=O)(=O)Nc2ccc(-c3cc(-c4cccc(F)c4)c(C#N)c(N)n3)cc2)cc1` it is -18.2% (active). Same read-out and setting: the figure for `O=C1/C(=C\c2ccc(Br)o2)SC(=S)N1CCc1ccc(O)cc1` is 51.9%. For `CN(C)c1ccc(-c2ccc(-c3ccc(C(=N)N)c(F)c3)s2)cc1`, the growth was -83.2% (active).

For the molecule `Cc1ccc(S(=O)(=O)Nc2ccc(-c3cc(-c4cccc(F)c4)c(C#N)c(=O)[nH]3)cc2)cc1`, the growth was 83.1%. In the case of `O=C1CN(c2ccccc2)C(=O)C1C(=O)Nc1ccc(Cl)c(Cl)c1` (stereo unspecified), the growth was 34.7% [100 µM]. As for `CN(C)CCCC1(c2ccc(F)cc2)OCc2cc(-c3ccc(C(F)(F)F)nc3)ccc21` (stereo unspecified), the growth was 45.1%.

For `Fc1ccc(Nc2nnc(-c3ccc(Cl)cc3)o2)cc1`, the growth is 100%. Turning to `C=C(C)[C@@H]1CC[C@]2(/C=N/Nc3ccncc3)CC[C@]3(C)[C@H](CC[C@@H]4[C@@]5(C)CCCNC(C)(C)[C@@H]5CC[C@]43C)[C@@H]12`, the growth was 96.3%. On the same count and under the same terms, the value for `O=C1c2ccccc2NC(c2cn(-c3ccccc3)nc2-c2cccs2)N1Cc1ccccc1` (stereo unspecified) was 94.5%. For `Cc1cccc(C)c1NCc1nc(-c2ccccc2)n[nH]1`, the growth is 121%. Regarding `NC(N)=N/N=C/c1ccc(-c2ccc(-c3ccc(Cl)cn3)s2)cc1`, the growth was 59.2%. For the molecule `CCOC(=O)C1OC1(c1ccccc1)c1ccccc1` (stereo unspecified), the growth was 113%.
